The campaign covered roughly 68,000 compounds. About 2,700 (4%) showed an effect of 50% or more. The entries come from a sample that favours strong results as a whole.

This experiment deals with Plasmodium berghei. In words: Screen against P. berghei liver stage (PbLuc), transformed with Luciferase, at 2uM. The class given is functional, HepG2. As to conditions: tested at 2 uM.
Turning to `COc1ccc(CNC(=O)N2CCN(C)[C@@H]3CS(=O)(=O)C[C@@H]32)cc1`, the INHIBITION is given as -47.18%.

With `CCN1CCOCC2(CCCN(C(=O)c3conc3C)C2)C1` (stereo not given), the INHIBITION worked out at 16.67%.

Regarding `CCNc1nc(C)c(C(=O)N2CCC(C(O)Cc3ccccc3)CC2)s1` (stereo not given), the INHIBITION turned out to be 15.73%.

For the molecule `CN(Cc1ccco1)C[C@H]1OC[C@@H]2CCN(Cc3nccs3)C[C@@H]21`, the INHIBITION turned out to be -13.27%.

With `O=C(N1CCCC1)N1C[C@H]2CCC[C@@]2(COCc2ccccn2)C1`, the INHIBITION turned out to be 5.44%.

For the molecule `N#CCCn1cnc2c(F)cc(Br)cc2c1=O`, the INHIBITION is on record as -23.16%.

As for `CC(=O)NCCNC(=O)N(C)Cc1ccc2c(c1)OCCO2`, the INHIBITION is recorded as -43.47%.

For the molecule `Cc1cc(C(=O)N(CC(F)(F)F)C2CCOCC2)c(C)o1`, the INHIBITION was 7.68%.

With `CN(C)c1nccc(-c2cnc(N(C)C)[nH]c2=O)n1`, the INHIBITION was found to be 51.32%.

Consider `CCOCC1CN(c2ccc(C)nn2)Cc2cnn(CC)c21` (stereo not given), for which the INHIBITION was found to be -3.65%.

In the case of `O=C(Cc1csc(-c2ccoc2)n1)NCCCN1CCCCC1`, the INHIBITION is 6.85%.

For `C[C@@H]1CN(C(=O)c2ccsc2)C[C@]12CCN(c1ccsc1)C2=O`, the INHIBITION is reported as -1.79%.

For `O=C(C1CCCO1)N1CCC2(CC1)COCCN(Cc1cccnc1)C2` (stereo not given), the INHIBITION is on record as 55.49%.

Regarding `O=C(c1ccno1)N1CCOC[C@H](Oc2ccc(C(F)(F)F)cc2)C1`, the INHIBITION worked out at 28.05%.

With `CN(C)C1COC2(CCN(S(=O)(=O)c3ccc(F)cc3)CC2)C1` (stereo not given), the INHIBITION was 42.4%.

As to `c1cnc(N2CCO[C@H]3CN(CC4CCC4)C[C@H]32)cn1`, the INHIBITION is on record as 15.88%.

On to `CCc1ncc2c(n1)CN(Cc1nnc(C(C)C)o1)CC2`, for which the INHIBITION was found to be 46.76%.

Regarding `c1ccc(OC2C[C@@H]3CN(Cc4cnccn4)C[C@@H]3C2)cc1` (stereo not given in full), the INHIBITION is 50.32%.

With `Cc1cccc(CN2CCO[C@H]3[C@@H](OCc4ccncc4)CC[C@@H]32)n1`, the INHIBITION came to 15.78%.

For `O=C(NCC1CCS(=O)(=O)C1)c1ccc(NC(=O)c2ccco2)cc1` (stereo not given), the INHIBITION amounted to -19.02%.

Take `COc1ccc2c(c1)CC(NCCCn1cc(C)cn1)CC2` (stereo not given): the INHIBITION is recorded as -0.75%.

Turning to `Cc1nc(C(C)C)sc1C(=O)NS(=O)(=O)c1ccc(C#N)cc1`, the INHIBITION was 36.12%.

Consider `COCCOC(=O)N1CCC(c2nccn2CC2CC2)CC1`, for which the INHIBITION is listed as -1.87%.

For `CC(C)NC(=O)O[C@H]1COCCN(c2nc3ccccc3s2)C1`, the INHIBITION is recorded as 41.93%.

With `Cc1noc2nc(C3CC3)c(Cl)c(C(=O)O)c12`, the INHIBITION turned out to be -7.81%.

On to `CCc1nc(C)c(CN2CCOC(Cc3ccccc3Cl)C2)[nH]1` (stereo not given), for which the INHIBITION was -26.78%.

As for `CN(C)CCCN(CCC#N)C(=O)Nc1ccc2[nH]ccc2c1`, the INHIBITION was -28.09%.

With `CC(C)CNC(=O)c1ccc2c(=O)n(-c3ccccc3)cnc2c1`, the INHIBITION is reported as 43.75%.

On to `CCCS(=O)(=O)N1CCC2(CC1)CC(N1CCCC1)c1ccccc12` (stereo not given), for which the INHIBITION is on record as -21.74%.

For the molecule `c1ncc(-c2cn(CCSc3cnn[nH]3)nn2)cn1`, the INHIBITION was 70.58%.

For `Cc1nnc(CN2CCC(Oc3ccc(F)cc3)CC2)o1`, the INHIBITION is reported as -4.89%.

As to `CCC(C)Oc1cc(C(=O)Nc2nnc(C(C)C)[nH]2)ccn1` (stereo not given), the INHIBITION is 38.67%.

Regarding `CC(C)OC(=O)c1ccc(Cl)c(NC(=O)NCCN2CCOCC2)c1`, the INHIBITION turned out to be 50.94%.

With `O=S(=O)(c1ccccc1)N1CCC2(CCCN2Cc2ccc(Cl)cc2)C1` (stereo not given), the INHIBITION came to -28.17%.

In the case of `c1csc(CN2C[C@@H](n3cccn3)[C@H]3OCCC[C@H]32)c1`, the INHIBITION is 51.85%.

As to `OCC1(Cc2ccc(Cl)cc2)CCN(Cc2ccccc2O)CC1`, the INHIBITION was determined as -58.31%.

Turning to `CC(C)(C)n1cc(C(=O)O)c(-c2ccc(F)cc2F)n1`, the INHIBITION worked out at 52.98%.

In the case of `CC(=O)N1CCOC(c2cncc(CCC(=O)N(C)C)n2)C1` (stereo not given), the INHIBITION was -26.69%.

Consider `COc1cc(-c2nc3c([nH]2)CCCNC3=O)ccc1OC(C)C`, for which the INHIBITION is given as -20.6%.

Turning to `Nc1no[n+]([O-])c1C(=O)NCc1cccnc1`, the INHIBITION is listed as -3.26%.

On to `CCNC(=O)NC(C)(C)C(=O)NCCc1csc2ccccc12`, for which the INHIBITION stood at 32.03%.

Turning to `CCC(CNC(=O)c1nc(=O)[nH][nH]1)Oc1cccc(F)c1` (stereo not given), the INHIBITION is 6.92%.

`CN1CCC(C(=O)N2CCCN(c3cccnn3)CC2)C1` (stereo not given): the INHIBITION was 45.48%.

For the molecule `CC(=O)N1C[C@@H](F)[C@@H](OCc2nc3ccc(C#N)cc3[nH]2)C1`, the INHIBITION worked out at 36.99%.

On to `CCN(CC)C(=O)COc1ccnc2cc(OC)ccc12`, for which the INHIBITION turned out to be 50.42%.

With `COCCOc1ccccc1NC(C)C(=O)NC(=O)NC(C)(C)C` (stereo not given), the INHIBITION turned out to be -19.21%.

As to `CC(NCc1ccncc1)c1cc2c(cc1Br)OCCO2` (stereo not given), the INHIBITION is 42.7%.

For `CCc1noc(C(C)N(C)CC(=O)Nc2ccc(Br)cc2C)n1` (stereo not given), the INHIBITION is listed as 53.57%.

For the molecule `Cc1nc2c(c(=O)[nH]1)CN(C(=O)CCC1CCCN(C)C1)C2` (stereo not given), the INHIBITION is 19.48%.

As for `Cc1cnc2c(c1NCc1cccnc1)c(=O)n(C)c(=O)n2C`, the INHIBITION is listed as 63.23%.

In the case of `CC(=O)N[C@@H]1CN(Cc2ccccc2C#N)C[C@H]1c1ccc(C)cc1`, the INHIBITION was 28.19%.

In the case of `CCN1C(=O)CCCC12CCCN(C(=O)c1cnccn1)C2` (stereo not given), the INHIBITION was -41.21%.

For the molecule `OCC1(O)CCN(Cc2ccc(C3CCCCO3)o2)CC1` (stereo not given), the INHIBITION came to 61.27%.

Consider `COc1ccc(C2=CCN(C(=O)C3CCCN(C(N)=O)C3)CC2)cc1` (stereo not given), for which the INHIBITION was -11.91%.

Regarding `Cc1nc(C)n(C2CCCN(C(=O)c3cncnc3C)C2)n1` (stereo not given), the INHIBITION amounted to 62.82%.

(Values after ChEMBL document CHEMBL4513216, “Probing the Open Global Health Chemical Diversity Library for Multistage-Active Starting Points for Next-Generation Antimalarials” (ACS Infect Dis, 2020).)
